As usually defined, the inhibition is the relative decrease from the control value, in per cent.

Hit rate of the full screen: of about 2,400 compounds, about 820 (34%) were called active. A selection follows. A number with no mark means an inactive call.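 How the source made its calls: active means inhibition of at least 50% at 20 µM in any single replicate; inactive means the rest.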

The test system of this experiment is glucose-6-phosphate dehydrogenase-6-phosphogluconolactonase (PfGluPho), Plasmodium falciparum 3D7. The experiment in a line: PfG6PD inhibitors, hit retest, confirmation, biochemical, fluorescence intensity, single concentration (AID 504753).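 Further: 0% = DMSO with substrate and 100% = DMSO lacking glucose-6-phosphate substrate.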 The following applies: recombinant PfGluPho, NADPH-diaphorase-resazurin fluorescence; at 20 µM; hits give high values. (Resazurin is reduced to fluorescent resorufin, in cell work by metabolically active cells.)
Turning to `O=C1NC(=O)N(c2ccccc2)C(=O)/C1=C/c1ccc([N+](=O)[O-])s1`, the inhibition is 64.4% (active).
The result for `Cc1cc(C)c2c(c1)NP(=S)(c1ccccc1)N2` (stereo not given) reads -21%.
In the case of `O=C(CSC1c2ccccc2-c2ccccc21)N/N=C/c1ccccc1` it was 35.3%.
In the case of `COc1cccc(-c2nc3ccc(N4CCN(C)CC4)cc3[nH]2)c1` it was 13.5%; in that of `COC(=O)N(c1ccc(OC)cc1)P1(=S)OCCC(C)O1` (stereo not given), 34.3%.

For the origin of these results see PubChem BioAssay AID504753 (Sanford-Burnham Center for Chemical Genomics, 2011).
